Laboratory results: PubChem BioAssay (EPA / NIEHS)
“And” between values parts separate entries of the source, which are not always exact repeats. Identical values can stand only once. Inconclusive results are not listed. The source made the active and inactive calls. Rule for the calls: active = hit-call score of the fitted dose curve at least 0.9, where 1 is the maximum; inconclusive = response in the unintended direction; inactive = score below 0.9.

Legend:
[1] = molecular target: Cellular tumor antigen p53 (Homo sapiens) (UniProt P04637); experiment: TOX21_p53_BLA_p2_ratio: Tox21 HCT-116 p53 Agonism Beta-lactamase Assay, Ratio, Phase 2 (AID 2283592)
How it was run: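 An inducible beta-lactamase reporter in HCT116 cells signals p53 pathway activation. After 16 h chemical exposure at 37C, cells load CCF4-AM substrate for 2 h at room temperature; activity is the cleaved/uncleaved emission ratio relative to DMSO.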

[2] = TOX21_p53_BLA_p3_viability: Viability Assessment in the Tox21 HCT-116 p53 Agonism Beta-lactamase Assay, Phase 3 (AID 2283593);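 note: cells exposed to compound for 16 h before reading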
How it was run: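 Cellular ATP was quantified by CellTiter-Glo luminescence, read after 30 min at room temperature. Beforehand, HCT116 cells (4000/well) received compound 5 h post-seeding, 217-fold diluted from DMSO, then incubated 16 h at 37C.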

[3] = molecular target: Cellular tumor antigen p53 (Homo sapiens) (UniProt P04637); experiment: TOX21_p53_BLA_p3_ratio: Tox21 HCT-116 p53 Agonism Beta-lactamase Assay, Ratio, Phase 3 (AID 2283596)
How it was run: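 HCT116 p53-bla cells (4000/well) given compound in DMSO (217-fold dilution) after 5 h, incubated 16 h at 37C. CCF4-AM substrate 2 h at room temperature; 460/530 nm emission ratio, gain fitted against DMSO.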

[4] = TOX21_p53_BLA_p4_viability: Viability Assessment in the Tox21 HCT-116 p53 Agonism Beta-lactamase Assay, Phase 4 (AID 2283597);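 note: hits lower the luminescence signal meaning cytotoxicity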
How it was run: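 Compound exposure of HCT116 cells lasts 16 h at 37C, 5% CO2, with DMSO stocks diluted 217-fold. Cellular ATP is then quantified by CellTiter-Glo luminescence after 30 min at room temperature.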

[5] = molecular target: Cellular tumor antigen p53 (Homo sapiens) (UniProt P04637); experiment: TOX21_p53_BLA_p5_ratio: Tox21 HCT-116 p53 Agonism Beta-lactamase Assay, Ratio, Phase 5 (AID 2283599)
How it was run: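 Beta-lactamase reporter ratio (blue 460 nm over green 530 nm, 405 nm excitation) after 2 h CCF4-AM loading, in HCT-116 cells exposed 16 h at 37 C to compounds pinned at 217-fold dilution. Increases relative to DMSO baseline scored.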

[6] = molecular target: Cellular tumor antigen p53 (Homo sapiens) (UniProt P04637); experiment: TOX21_p53_BLA_p4_ratio: Tox21 HCT-116 p53 Agonism Beta-lactamase Assay, Ratio, Phase 4 (AID 2283601)
How it was run: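 Signal is the blue/green (460nm/530nm) ratio of cleaved versus uncleaved CCF4-AM substrate, read after 2 h substrate loading. Cells were HCT116 carrying the p53-responsive beta-lactamase reporter, dosed 16 h at 37C, 5% CO2; CellTiter-Glo measured in parallel.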

[7] = TOX21_p53_BLA_p5_viability: Viability Assessment in the Tox21 HCT-116 p53 Agonism Beta-lactamase Assay, Phase 5 (AID 2283600)
How it was run: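 Counter-readout for cytotoxicity: ATP-dependent luminescence from CellTiter-Glo, read in the beta-lactamase wells after 30 min at RT, following a 16 h compound exposure at 37C.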

Chain of Cellular tumor antigen p53 (Homo sapiens) (P04637 whole entry, looked up): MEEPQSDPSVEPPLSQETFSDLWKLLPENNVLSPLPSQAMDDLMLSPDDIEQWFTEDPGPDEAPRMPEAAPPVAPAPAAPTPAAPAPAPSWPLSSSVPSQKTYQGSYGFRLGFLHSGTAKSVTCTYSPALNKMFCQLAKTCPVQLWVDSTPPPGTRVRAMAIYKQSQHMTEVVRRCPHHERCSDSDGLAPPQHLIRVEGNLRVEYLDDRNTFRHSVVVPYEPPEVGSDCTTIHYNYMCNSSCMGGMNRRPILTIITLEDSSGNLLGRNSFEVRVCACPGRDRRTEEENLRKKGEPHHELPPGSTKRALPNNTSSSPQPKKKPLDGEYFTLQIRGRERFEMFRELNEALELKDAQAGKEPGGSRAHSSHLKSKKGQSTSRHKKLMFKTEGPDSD

| SMILES | outcome [1] | outcome [2] | outcome [3] | outcome [4] | outcome [5] | outcome [6] | AC50 [1] | AC50 [3] | AC50 [5] | outcome [7] | AC50 [6] |
| --- | --- | --- | --- | --- | --- | --- | --- | --- | --- | --- | --- |
| ClC=CCCl | inactive | inactive | inactive | inactive | inactive | inactive |  |  |  |  |  |
| N#CSCc1ccccc1 |  | inactive |  | inactive | inactive | inactive | 80.2 µM (active) | 30.7 µM (active) |  |  |  |
| C[C@]12CC[C@@H]3c4ccc(OC(=O)N(CCCl)CCCl)cc4CC[C@H]3[C@@H]1CC[C@@H]2OP(=O)(O)O |  | inactive |  | inactive |  |  | 8.82 µM (active) and 26.6 µM (active) | 7.01 µM (active) and 23.1 µM (active) | 7.78 µM (active) and 24.6 µM (active) | inactive | 8.9 µM (active) and 36.3 µM (active) |
